# Legend:
# Experiment in all cases: SPOT peptide array binding signal intensity (averaged, normalized) (arbitrary units (background-subtracted, floor 0; scale differs between SH3 domains)); higher = stronger binding of the SH3 domain to the peptide
# AgAbp1 = molecular target: AgAbp1
# Method in brief: (§1)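 Binding signal is given in arbitrary units that differ between domains and is the normalized, background-subtracted spot intensity averaged across replicates. Each GST-SH3 fusion from one of four yeast species was made in E. coli BL21(DE3), purified on glutathione Sepharose and incubated at 10 μg/ml overnight at 4°C on cellulose-bound synthetic 15-mer peptides in which cysteines were replaced by serines. Detection used anti-GST antibody, an HRP anti-mouse secondary and luminol, followed by imaging and Genespotter quantification.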
# AgBbc1 = molecular target: AgBbc1
# Method in brief: as §1
# AgBem1-D1 = molecular target: AgBem1-D1
# Method in brief: as §1
# AgBzz1-D1 = molecular target: AgBzz1-D1
# Method in brief: as §1
# AgBzz1-D2 = molecular target: AgBzz1-D2
# Method in brief: as §1
# AgCyk3 = molecular target: AgCyk3
# Method in brief: as §1
# AgFus1 = molecular target: AgFus1
# Method in brief: as §1
# AgHof1 = molecular target: AgHof1
# Method in brief: as §1
# AgHse1 = molecular target: AgHse1
# Method in brief: as §1
# AgLsb1 = molecular target: AgLsb1
# Method in brief: as §1
# AgLsb4 = molecular target: AgLsb4
# Method in brief: as §1
# AgMyo5 = molecular target: AgMyo5
# Method in brief: as §1
# AgNbp2 = molecular target: AgNbp2
# Method in brief: as §1
# AgRvs167 = molecular target: AgRvs167
# Method in brief: as §1
# AgSho1 = molecular target: AgSho1
# Method in brief: as §1
# AgSla1-D1-D2 = molecular target: AgSla1-D1-D2
# Method in brief: as §1
# AgSla1-D3 = molecular target: AgSla1-D3
# Method in brief: as §1
# CaAbp1-D1 = molecular target: CaAbp1-D1
# Method in brief: as §1
# CaAbp1-D2 = molecular target: CaAbp1-D2
# Method in brief: as §1
# CaBbc1 = molecular target: CaBbc1
# Method in brief: as §1
# CaBem1-D1 = molecular target: CaBem1-D1
# Method in brief: as §1
# CaBzz1-D1 = molecular target: CaBzz1-D1
# Method in brief: as §1
# CaBzz1-D2 = molecular target: CaBzz1-D2
# Method in brief: as §1
# CaCyk3 = molecular target: CaCyk3
# Method in brief: as §1
# CaFus1 = molecular target: CaFus1
# Method in brief: as §1
# CaHof1 = molecular target: CaHof1
# Method in brief: as §1
# CaHse1 = molecular target: CaHse1
# Method in brief: as §1
# CaLsb1 = molecular target: CaLsb1
# Method in brief: as §1
# CaLsb4 = molecular target: CaLsb4
# Method in brief: as §1
# CaMyo5 = molecular target: CaMyo5
# Method in brief: as §1
# CaNbp2 = molecular target: CaNbp2
# Method in brief: as §1
# CaRvs167 = molecular target: CaRvs167
# Method in brief: as §1
# CaRvs167-3 = molecular target: CaRvs167-3
# Method in brief: as §1
# CaSho1 = molecular target: CaSho1
# Method in brief: as §1
# CaSla1-D1-D2 = molecular target: CaSla1-D1-D2
# Method in brief: as §1
# CaSla1-D3 = molecular target: CaSla1-D3
# Method in brief: as §1
# ScAbp1 = molecular target: ScAbp1
# Method in brief: as §1
# ScBbc1 = molecular target: ScBbc1
# Method in brief: as §1
# ScBem1-D1 = molecular target: ScBem1-D1
# Method in brief: as §1
# ScBzz1-D1 = molecular target: ScBzz1-D1
# Method in brief: as §1
# ScBzz1-D2 = molecular target: ScBzz1-D2
# Method in brief: as §1
# ScCyk3 = molecular target: ScCyk3
# Method in brief: as §1
# ScFus1 = molecular target: ScFus1
# Method in brief: as §1
# ScHof1 = molecular target: ScHof1
# Method in brief: as §1
# ScHse1 = molecular target: ScHse1
# Method in brief: as §1
# ScLsb1 = molecular target: ScLsb1
# Method in brief: as §1
# ScLsb2 = molecular target: ScLsb2
# Method in brief: as §1
# ScLsb3 = molecular target: ScLsb3
# Method in brief: as §1
# ScLsb4 = molecular target: ScLsb4
# Method in brief: as §1
# ScMyo3 = molecular target: ScMyo3
# Method in brief: as §1
# ScMyo5 = molecular target: ScMyo5
# Method in brief: as §1
# ScNbp2 = molecular target: ScNbp2
# Method in brief: as §1
# ScPex13 = molecular target: ScPex13
# Method in brief: as §1
# ScRvs167 = molecular target: ScRvs167
# Method in brief: as §1
# ScSho1 = molecular target: ScSho1
# Method in brief: as §1
# ScSla1-D1-D2 = molecular target: ScSla1-D1-D2
# Method in brief: as §1
# ScSla1-D3 = molecular target: ScSla1-D3
# Method in brief: as §1
# SpAbp1-D1 = molecular target: SpAbp1-D1
# Method in brief: as §1
# SpBbc1 = molecular target: SpBbc1
# Method in brief: as §1
# SpBzz1-D1 = molecular target: SpBzz1-D1
# Method in brief: as §1
# SpBzz1-D2 = molecular target: SpBzz1-D2
# Method in brief: as §1
# SpCyk3 = molecular target: SpCyk3
# Method in brief: as §1
# SpHof1 = molecular target: SpHof1
# Method in brief: as §1
# SpHof1-2 = molecular target: SpHof1-2
# Method in brief: as §1
# SpHof1-3 = molecular target: SpHof1-3
# Method in brief: as §1
# SpHse1 = molecular target: SpHse1
# Method in brief: as §1
# SpLsb1 = molecular target: SpLsb1
# Method in brief: as §1
# SpLsb4 = molecular target: SpLsb4
# Method in brief: as §1
# SpMyo1 = molecular target: SpMyo1
# Method in brief: as §1
# SpNbp2 = molecular target: SpNbp2
# Method in brief: as §1
# SpPex13 = molecular target: SpPex13
# Method in brief: as §1
# SpRvs167 = molecular target: SpRvs167
# Method in brief: as §1
# SpSla1-D1-D2 = molecular target: SpSla1-D1-D2
# Method in brief: as §1
# SpSla1-D3 = molecular target: SpSla1-D3
# Method in brief: as §1
binder,measurement,setting,value
HKVLRPFLLRRLKKD,SPOT peptide array binding signal intensity,AgAbp1,172
same,SPOT peptide array binding signal intensity,AgBbc1,≤ 0
same,SPOT peptide array binding signal intensity,AgBem1-D1,≤ 0
same,SPOT peptide array binding signal intensity,AgBzz1-D1,1.5
same,SPOT peptide array binding signal intensity,AgBzz1-D2,31.5
same,SPOT peptide array binding signal intensity,AgCyk3,≤ 0
same,SPOT peptide array binding signal intensity,AgFus1,479
same,SPOT peptide array binding signal intensity,AgHof1,39.4
same,SPOT peptide array binding signal intensity,AgHse1,2970
same,SPOT peptide array binding signal intensity,AgLsb1,0.5
same,SPOT peptide array binding signal intensity,AgLsb4,19.5
same,SPOT peptide array binding signal intensity,AgMyo5,≤ 0
same,SPOT peptide array binding signal intensity,AgNbp2,45.8
same,SPOT peptide array binding signal intensity,AgRvs167,0.5
same,SPOT peptide array binding signal intensity,AgSho1,156
same,SPOT peptide array binding signal intensity,AgSla1-D1-D2,27
same,SPOT peptide array binding signal intensity,AgSla1-D3,2.75
same,SPOT peptide array binding signal intensity,CaAbp1-D1,569
same,SPOT peptide array binding signal intensity,CaAbp1-D2,617
same,SPOT peptide array binding signal intensity,CaBbc1,≤ 0
same,SPOT peptide array binding signal intensity,CaBem1-D1,3.5
same,SPOT peptide array binding signal intensity,CaBzz1-D1,≤ 0
same,SPOT peptide array binding signal intensity,CaBzz1-D2,≤ 0
same,SPOT peptide array binding signal intensity,CaCyk3,≤ 0
same,SPOT peptide array binding signal intensity,CaFus1,2980
same,SPOT peptide array binding signal intensity,CaHof1,7.63e-06
same,SPOT peptide array binding signal intensity,CaHse1,124
same,SPOT peptide array binding signal intensity,CaLsb1,≤ 0
same,SPOT peptide array binding signal intensity,CaLsb4,≤ 0
same,SPOT peptide array binding signal intensity,CaMyo5,≤ 0
same,SPOT peptide array binding signal intensity,CaNbp2,715
same,SPOT peptide array binding signal intensity,CaRvs167,6.08
same,SPOT peptide array binding signal intensity,CaRvs167-3,281
same,SPOT peptide array binding signal intensity,CaSho1,736
same,SPOT peptide array binding signal intensity,CaSla1-D1-D2,8.5
same,SPOT peptide array binding signal intensity,CaSla1-D3,15.5
same,SPOT peptide array binding signal intensity,ScAbp1,271
same,SPOT peptide array binding signal intensity,ScBbc1,≤ 0
same,SPOT peptide array binding signal intensity,ScBem1-D1,19.5
same,SPOT peptide array binding signal intensity,ScBzz1-D1,22.5
same,SPOT peptide array binding signal intensity,ScBzz1-D2,≤ 0
same,SPOT peptide array binding signal intensity,ScCyk3,38
same,SPOT peptide array binding signal intensity,ScFus1,742
same,SPOT peptide array binding signal intensity,ScHof1,≤ 0
same,SPOT peptide array binding signal intensity,ScHse1,2170
same,SPOT peptide array binding signal intensity,ScLsb1,≤ 0
same,SPOT peptide array binding signal intensity,ScLsb2,≤ 0
same,SPOT peptide array binding signal intensity,ScLsb3,≤ 0
same,SPOT peptide array binding signal intensity,ScLsb4,≤ 0
same,SPOT peptide array binding signal intensity,ScMyo3,1.12
same,SPOT peptide array binding signal intensity,ScMyo5,2.5
same,SPOT peptide array binding signal intensity,ScNbp2,102
same,SPOT peptide array binding signal intensity,ScPex13,0.5
same,SPOT peptide array binding signal intensity,ScRvs167,3.42
same,SPOT peptide array binding signal intensity,ScSho1,994
same,SPOT peptide array binding signal intensity,ScSla1-D1-D2,≤ 0
same,SPOT peptide array binding signal intensity,ScSla1-D3,3.25
same,SPOT peptide array binding signal intensity,SpAbp1-D1,250
same,SPOT peptide array binding signal intensity,SpBbc1,3
same,SPOT peptide array binding signal intensity,SpBzz1-D1,70
same,SPOT peptide array binding signal intensity,SpBzz1-D2,7.63e-06
same,SPOT peptide array binding signal intensity,SpCyk3,1.5
same,SPOT peptide array binding signal intensity,SpHof1,74.8
same,SPOT peptide array binding signal intensity,SpHof1-2,4
same,SPOT peptide array binding signal intensity,SpHof1-3,1720
same,SPOT peptide array binding signal intensity,SpHse1,2230
same,SPOT peptide array binding signal intensity,SpLsb1,≤ 0
same,SPOT peptide array binding signal intensity,SpLsb4,≤ 0
same,SPOT peptide array binding signal intensity,SpMyo1,2.62
same,SPOT peptide array binding signal intensity,SpNbp2,222
same,SPOT peptide array binding signal intensity,SpPex13,13.5
same,SPOT peptide array binding signal intensity,SpRvs167,0.333
same,SPOT peptide array binding signal intensity,SpSla1-D1-D2,≤ 0
same,SPOT peptide array binding signal intensity,SpSla1-D3,5.5
AGKRRLPLVRFKASD,SPOT peptide array binding signal intensity,AgAbp1,162
same,SPOT peptide array binding signal intensity,AgBbc1,109
same,SPOT peptide array binding signal intensity,AgBem1-D1,301
same,SPOT peptide array binding signal intensity,AgBzz1-D1,44
same,SPOT peptide array binding signal intensity,AgBzz1-D2,40.5
same,SPOT peptide array binding signal intensity,AgCyk3,5
same,SPOT peptide array binding signal intensity,AgFus1,783
same,SPOT peptide array binding signal intensity,AgHof1,84
same,SPOT peptide array binding signal intensity,AgHse1,1070
same,SPOT peptide array binding signal intensity,AgLsb1,4
same,SPOT peptide array binding signal intensity,AgLsb4,214
same,SPOT peptide array binding signal intensity,AgMyo5,2
same,SPOT peptide array binding signal intensity,AgNbp2,232
same,SPOT peptide array binding signal intensity,AgRvs167,6
same,SPOT peptide array binding signal intensity,AgSho1,218
same,SPOT peptide array binding signal intensity,AgSla1-D1-D2,736
same,SPOT peptide array binding signal intensity,AgSla1-D3,11.8
same,SPOT peptide array binding signal intensity,CaAbp1-D1,1220
same,SPOT peptide array binding signal intensity,CaAbp1-D2,806
same,SPOT peptide array binding signal intensity,CaBbc1,259
same,SPOT peptide array binding signal intensity,CaBem1-D1,80.5
same,SPOT peptide array binding signal intensity,CaBzz1-D1,125
same,SPOT peptide array binding signal intensity,CaBzz1-D2,147
same,SPOT peptide array binding signal intensity,CaCyk3,69
same,SPOT peptide array binding signal intensity,CaFus1,2040
same,SPOT peptide array binding signal intensity,CaHof1,0.75
same,SPOT peptide array binding signal intensity,CaHse1,71.5
same,SPOT peptide array binding signal intensity,CaLsb1,2
same,SPOT peptide array binding signal intensity,CaLsb4,173
same,SPOT peptide array binding signal intensity,CaMyo5,3

# From the supplement of paper PMC4466140
